ERK EGF inh – qHTS Assay for Inhibitors of the ERK Signaling Pathway using a Homogeneous Screening Assay; Stimulation with EGF. Potency, µM (doses to about 11.5 µM), inactives show at the top dose activity change, negative = inhibition, actives largely listed as inhibitors. AID 1454, 2008. 0.41% of 130,000 active. HEK293-V1b, EGF-stimulated phospho-ERK AlphaScreen; active = well fitted inhibition curve with a large enough effect;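 also: plate controls were stimulated vehicle wells for no effect and unstimulated vehicle basal for full effect; nearly all actives have a fitted effect of over 55% in size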
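HEK293 cells stably expressing V1b receptor, serum-reduced (1% FBS) overnight, pretreated 30 min with compound, then stimulated 5 min with 25 nM EGF; phospho-ERK detected by AlphaScreen SureFire. AC50 from Hill fits, normalized to DMSO and EGF.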
Active calls of the source: *; ! = not active in a repeat; [ ] = another dose, or the depositor's remark. Many of the other results were omitted from the sample, so hits are more common in it than they were. Potency is read from the fitted curve at half-maximal effect.

SMILES	ERK EGF inh
CN[C@@H]1C[C@H](c2ccc(Cl)c(Cl)c2)c2ccccc21	10.0%
CC[n+]1c(/C=C/C=C/c2ccc(N(C)C)cc2)sc2ccccc21	15.8µM*
CC(C)n1c(O)c(C2c3cc(Cl)ccc3Oc3[nH]c(=O)n(C(C)C)c(=O)c32)c(=O)[nH]c1=O (stereo unspecified)	3.16µM*
CC/C=C\C/C=C\C/C=C\C/C=C\C/C=C\CCCC(=O)NCCO	0.0%
CC(=O)[C@H]1CC[C@H]2[C@@H]3CCC4=CC(=O)CC[C@]4(C)[C@H]3CC[C@]12C	14.1µM*!
CC(C)CCCC1(C)C=Cc2c(O)c3c(c(CCC(C)C)c2O1)OC12C(CC4CC1C(C)(C)OC2(CCC(C)C(=O)O)C4O)C3=O (stereo unspecified)	5.4%
CC(=O)[C@@H]1CC[C@@H]2[C@@H]3CCC4=CC(=O)CC[C@@]4(C)[C@H]3CC[C@]21C	-6.6%[25.7 µM]
Cl.Cl.Cl.Cl.Cl.Cl.N.N.N.N.NNNNN.NNNNN.O.O.[Ru].[Ru].[Ru]	-10.3%
CCCc1cc2c(n1Cc1ccco1)C(C)C1CN(C(=O)c3ccccc3)C(C)(C(=O)OC)C21 (stereo unspecified)	-5.2%
NC(=O)CI	-5.3%
CN(N=O)c1ccc(O)c(O)c1	15.9%
C[C@]12CCC3C(CC[C@H]4C[C@@H](O)CC[C@]34C)[C@@H]1CCC2=O (stereo partly specified)	4.7%
NCC(=O)c1ccccc1	20.9%
CCN(CC)c1ncnc2c1ncn2[C@@H]1O[C@H](COP(=O)(O)OP(=O)(O)C(Br)(Br)P(=O)(O)O)[C@@H](O)[C@H]1O	9.2%
C[C@@H]1OC(OC2C(OC3CC[C@@]4(C)C5CC=C6C7CC(C)(C)CC[C@@]7(C(=O)O)CCC6(C)C5(C)CCC4[C@]3(C)CO)OCC(O)C2O)C(O)C(O)C1O (stereo partly specified)	28.2µM*
CC(C)=CCCC1(C)C=Cc2c(O)c3c(c(CC=C(C)C)c2O1)OC12C(=CC4CC1C(C)(C)OC2(C/C=C(/C)C(=O)O)C4O)C3=O (stereo unspecified)	37.4%
C=C(COC(C)=O)CC1CC(O)[C@]2(C)OC3CC4OC5C[C@]6(C)O[C@]7(C)CCC8OC9C[C@]%10(C)OC%11C(C)=CC(=O)OC%11CC%10OC9C[C@@H](C)C8OC7CC6O[C@]5(C)C/C=C\C4OC3CC2O1 (stereo partly specified)	-11.1%[57.5 µM]
COC1=CC2C3Cc4ccc(OC)c(O)c4[C@]2(CCN3C)CC1=O (stereo partly specified)	9.5%
COc1cc2c(cc1O)[C@H]1Cc3ccc(OC)c(O)c3CN1CC2	10.1%[25.7 µM]
c1csc(CN2CC[C@@]3(CCCNC3)C2)n1	0.9%
O=C(Nc1cccc(F)c1)N1CC2(CCNCC2)C1	9.4%
CC[C@H](Oc1ccc(Cl)cc1)C(=O)OC1C[C@H]2CC[C@@H](C1)N2C (stereo partly specified)	1.4%
C[CH2][Hg][S]c1ccccc1C(=O)O	31.6µM*
COC(=O)[C@]1(C)CC[C@@]2(C)CC[C@@]3(C)C4=CCc5c(cc(O)c(O)c5C)[C@]4(C)CC[C@@]3(C)C2C1 (stereo partly specified)	21.0%
CC1=C(O)C(=O)C=C2C1=CC=C1[C@]2(C)CC[C@@]2(C)C3C[C@](C)(C(=O)O)CC[C@@]3(C)CC[C@@]12C (stereo partly specified)	15.8µM*
SMILES	ERK EGF inh
C=C(C=O)CC1CC(O)[C@]2(C)OC3CC4OC5C[C@]6(C)O[C@]7(C)CCC8OC9C[C@]%10(C)OC%11C(C)=CC(=O)OC%11CC%10OC9C[C@@H](C)C8OC7CC6O[C@]5(C)CC5OC5C4OC3CC2O1 (stereo partly specified)	35.5µM*
CC/C=C\C/C=C\C/C=C\C/C=C\C/C=C\CCCC(N)=O	-9.4%
COc1ccc(CNC(=O)/C=C\c2ccc3[nH]cc(CCN(C)C)c3c2)cc1	4.8%
C=C(CO)CC1CC(O)[C@]2(C)OC3CC4OC5C[C@]6(C)O[C@]7(C)CCC8OC9C[C@]%10(C)OC%11C(C)=CC(=O)OC%11CC%10OC9C[C@@H](C)C8OC7CC6O[C@]5(C)C/C=C\C4OC3CC2O1 (stereo partly specified)	-17.2%[57.5 µM]
c1cc2c(cc1[C@H]1OC[C@@H]3[C@H]1CO[C@H]3c1ccc3c(c1)OCO3)OCO2	-9.8%
O=C1Nc2ccccc2C2(CCN(CCc3ccc(C(F)(F)F)cc3)CC2)O1	31.6µM*
CC(=O)[O][Hg][c]1ccccc1	14.1µM*
Cc1ccc(/C=C2\C(=O)NC(=S)N(c3ccccc3F)C2=O)s1	20µM*
C(=C/c1ccccc1)/CN1CCN(CCOC(c2ccccc2)c2ccccc2)CC1	-11.7%
CC(C)OP(=O)(O)NC(=O)c1ccccc1	2.7%
CCCN1CCCC(c2cccc(O)c2)C1 (stereo unspecified)	15.7%
CN(C)c1ccc(/C=C/c2cc[n+](C)c3ccccc23)cc1	13.5%
CC(C)COC(=O)c1ccccc1C(=O)OCC(C)C	-11.5%[57.5 µM]
Cc1ccc(/C=C2\C(=O)NC(=S)N(c3ccc(F)cc3)C2=O)s1	4.6%
C[C@]12CC[C@@H](O)CC1CCC1C2CC[C@]2(C)C(=O)CC[C@@H]12 (stereo partly specified)	13.9%
O=C1/C(=C\c2ccccc2)C[C@@]2(O)[C@H]3Cc4ccc(O)c5c4[C@@]2(CCN3CC2CC2)[C@@H]1O5	0.2%
CCCN1CCO[C@@H]2c3cc(O)ccc3OC[C@@H]21	3.1%
CCOC(=O)C1CCN(/C=C2/C(=O)NC(=S)N(c3ccccc3F)C2=O)CC1	2.2%
CC(N)C(O)c1ccc(O)c(O)c1 (stereo unspecified)	4.6%
CNc1ccc2oc(C[C@H]3O[C@]4(CC[C@H]3C)O[C@H]([C@H](C)C(=O)c3ccc[nH]3)[C@H](C)C[C@H]4C)nc2c1C(=O)O	-15.4%
NCC#Cc1ccccc1	-1.6%
CNc1ccccc1C(=O)O	23.3%
C[C@@H]1O[C@H](O[C@@H]2C[C@@H](O)[C@]3(CO)[C@H]4[C@H](O)C[C@]5(C)[C@@H](C6=CC(=O)OC6)CC[C@@]5(O)[C@@H]4CC[C@]3(O)C2)[C@@H](O)[C@H](O)[C@H]1O	-2.7%
CCCCCC1C(=O)O[C@H](C)[C@@H](NC(=O)c2cccc(NC=O)c2O)C(=O)OC(C)C1OC(=O)CC(C)C (stereo partly specified)	11.5%
C[C@@]12CC[C@H]3[C@@H](CCC4=CC(=O)CC[C@]43C)[C@H]1CC[C@H]2C(=O)CO	11.3%[25.7 µM]
SMILES	ERK EGF inh
O=C(Oc1ccccc1)N1CCC[C@@]2(CCN(Cc3cc(C(F)(F)F)cc(C(F)(F)F)c3)C2)C1	12.9%
Oc1cc2c(cc1O)[C@H]1c3ccccc3CN[C@H]1CC2	-1.6%
CCC1CN2CCc3cc(OC)c(OC)cc3C2CC1CC1NCCc2cc(OC)c(OC)cc21 (stereo unspecified)	1.4%
CC(=O)c1c(O)n(-c2cccc(Cl)c2)c(=O)[nH]c1=O (tested in a mixture with another compound)	-9.7%[57.5 µM]
CC(C)=CCCC1(C)C=Cc2c(O)c3c(c(CC=C(C)C)c2O1)OC12C(=CC4CC1C(C)(C)OC2(C/C=C(/C)C(=O)O)C4=O)C3=O (stereo unspecified)	15.8µM*
O=C1NO[C@H]2[C@@H]1CN[C@@H]2C(=O)O	-2.8%
